ALDH1A1 inh: inhibitors of human aldehyde dehydrogenase 1A1; 7.3% of 220,000 active; Potency, µM (highest dose often 75.3 µM), for inactives: at the top dose activity, negative = inhibition, most hits filed as inhibitors; Purified ALDH1A1, NADH fluorescence, propionaldehyde substrate;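 also: potency is read from the fitted curve at half-maximal effect; plate controls were no enzyme wells and a reference inhibitor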
PNC inhibitor: inhibitors of perinucleolar compartment assembly; PC3M PTB-GFP, PNC prevalence imaging, 16 h; active compounds read low; AID 2417; 3.1% of 140,000 active; activity change (PNC), negative = inhibition, % at 10 µM;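 active = readout at or below -70, meaning at least 70% loss of cells showing the perinucleolar compartment, a nuclear body marking cancer cells; inconclusive = readout between -30 and a set limit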;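 also: plate controls were DMSO wells for no effect and camptothecin positive control wells for full effect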
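Compounds are pinned in duplicate onto adhered PC3M cells stably expressing GFP-tagged PTB and incubated 16 h at 37 C. Cells are then fixed, nuclei stained with Hoechst, and PNC-positive cells counted.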
HPGD block: HPGD (human) dehydrogenase inhibition. AID 894. purified HPGD, NADH fluorescence kinetic, PGE2 substrate. Potency, µM, without a hit: at the highest dose activity change, negative = inhibition, most hits filed as inhibitors. 4.3% of 150,000 active. P15428; also: potency is read from the fitted curve at half-maximal effect
Target sequence (P15428 whole entry, looked up): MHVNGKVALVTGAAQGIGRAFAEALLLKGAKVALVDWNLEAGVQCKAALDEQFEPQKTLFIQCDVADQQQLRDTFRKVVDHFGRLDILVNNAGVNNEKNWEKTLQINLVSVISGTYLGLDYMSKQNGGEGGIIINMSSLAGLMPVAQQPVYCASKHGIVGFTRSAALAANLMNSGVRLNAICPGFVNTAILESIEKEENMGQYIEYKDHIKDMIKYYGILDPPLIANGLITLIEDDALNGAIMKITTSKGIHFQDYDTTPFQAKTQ
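NADH formation kinetics: reaction with 30 uM PGE2 and 1 mM NAD+ (final), 20 nM enzyme, Tris-HCl pH 8 with Tween 20, after 15 min compound preincubation at room temperature. Fluorescence change, last versus first of five reads.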
* = called active by the depositor; ? = inconclusive; . = no result given; ! = a repeat was not active; [ ] = another dose, or the depositor's remark. Hits are enriched below; roughly 11% of the tested compounds scored in any of these assays. Unless noted, calls follow the shape of the dose curve; as a rule, active = well fitted inhibition curve with a large enough effect (not every such curve was filed as active); inconclusive = small, poorly fitted or top-dose-only effect, or another doubt; inactive = no such curve, though single readings can be large or run the other way. Unless noted, % is scaled to controls: 0 for no effect and ±100 for the full control effect.

SMILES | ALDH1A1 inh | PNC inhibitor | HPGD block
COC(=O)c1c(NC(=O)c2ccccc2)sc(Cc2ccccc2)c1C | ? | 2 | ?
O=C(Cn1cc(C(F)(F)F)ccc1=O)Nc1cccc(S(=O)(=O)N2CCOCC2)c1 | 2% | 84 | -6%
CCC(Sc1nc2cc(OC)c(OC)cc2c(=O)n1Cc1ccc(OC)cc1)C(=O)NCCOC (stereo unspecified) | 0% | . | .
O=C(CCNC(=O)OCc1ccccc1)NC1CCCCCC1 | 4% | 7 | -4%
COC(=O)c1ccc(N=NNc2ccc(C(=O)OC)cc2)cc1 | 1% | 22 | -19%
CC(=O)c1cccc(NC(=O)N2CCCC2C(=O)NC2CCCCC2)c1 (stereo unspecified) | ? | ? | -18%
CCNC(=S)N/N=C/c1ccc(OCC(=O)Nc2ccc(C)cc2)cc1 | 12% | 3 | -21%
COc1cc(CNC2CCCC2)cc(OC)c1 | ? | -18 | 1%
Nc1cccc(Oc2ccc([N+](=O)[O-])cc2)c1 | 26% | . | .
CC(NC(=O)C12CC3CC(CC(C3)C1)C2)C(=O)N/N=C/C1=C(N2CCOCC2)C(=C\c2ccccc2)/CC1 (stereo unspecified) | ? | 16 | -16%
CCOC(=O)c1sc(-c2ccc(OC)cc2)cc1N | ? | 30 | ?
Cc1c(/C(O)=C2/C(=O)C(=O)N(Cc3cccnc3)C2c2cccs2)cnn1-c1ccccc1 (stereo unspecified) | 1.1µM* | 8 | 20µM*
Cc1cc(C(=O)Nc2sc3c(c2C#N)CCCC3)no1 | 11µM* | -13 | 28µM*
CC(=O)c1ccc(NC(=O)Nc2ccccc2)cc1 | 0% | ? | -4%
Clc1ccc(CO/N=C2\CCCc3nonc32)c(Cl)c1 | -5% | -6 | -22%
O=C(NC(=S)N(Cc1ccccc1)Cc1ccccc1)c1ccccc1F | -15% | 3 | -1%
Cc1onc(C(=O)NC(C)c2ccccc2)c1[N+](=O)[O-] (stereo unspecified) | -7% | . | .
Cn1c(=O)c2[nH]c(=O)cnc2n(C)c1=S | 20µM* | . | .
Cc1ccc(NC(=O)c2cc(N3C(=O)C=CC3=O)ccc2N2CCOCC2)cc1Cl | 0.25µM* | 71 | 1.3µM*
O=C(CSc1ccc(F)cc1)Nc1ccc(Br)cc1 | 20µM* | . | .
COc1ccc(-n2c(SCC(=O)N3CCCCC3)nc(O)cc2=O)cc1 | 22µM* | 33 | -7%
COc1ccc(-c2nc(N3CCCCCC3)sc2C(=O)c2ccccc2)cc1 | ? | 112 | -19%
Cc1noc(C)c1CSc1nnc(-c2ccccc2)n1Cc1ccco1 | -3% | 19 | -11%
Cc1cc(C(=O)Nc2nc(C)c(C(=O)N(C)C)s2)ccc1[N+](=O)[O-] | 10% | 4 | -6%
COc1ccc(/C=C2/SC(=O)N(CCC(=O)Nc3ccc(C)cc3)C2=O)cc1OC | 1% | 3 | -6%
SMILES | ALDH1A1 inh | PNC inhibitor | HPGD block
COc1ccc(CCNC(=O)c2nc3ncccn3n2)cc1OC | 0% | -107* | 2%
CCOc1ccccc1N(CC(=O)Nc1ccc2c(c1)OCO2)S(C)(=O)=O | 16% | 9 | -10%
COc1cc(C(=O)NCc2ccc3[nH]c(C)cc3c2)cc(OC)c1OC | 2% | . | .
O=C(O)Cc1ccc(C(=O)c2ccccc2F)s1 | 5µM* | 47 | 16µM*
CC(C)CCNC(=O)COc1ccc2c(c1)C(=O)CC(C)(C)O2 | ? | -1 | ?
COc1c(C=O)c(O)cc2c1C(=O)c1ccccc1C2=O | 3.5µM* | . | .
NCCn1c(-c2ccccc2)cc(C(=O)O)c1-c1ccccc1F | ? | -81* | -19%
CC12CCC(c3n[nH]c(=S)nc31)C2(C)C (stereo unspecified) | 20µM* | -113* | ?
O=S(=O)(/N=C(/c1ccc(Cl)cc1)N1CCOCC1)c1ccc(Cl)cc1 | 11% | -22 | -3%
O=C(CCC1CCCN(C(=O)c2ccc3c(c2)OCO3)C1)NCc1ccc(F)c(F)c1 (stereo unspecified) | -2% | . | .
Cc1cccc(N(Cc2cc3ccccc3[nH]c2=O)C(=O)c2ccco2)c1C | 13µM* | ? | -27%
Cc1cc(C)cc(NC(=O)c2ccc(CSc3nnnn3C)cc2)c1 | 7% | 9 | -10%
COCC(=O)N1CCC2(CC1)CCN(c1cccc(-c3ccccc3)c1)CC2 | -1% | . | -14%
CN1CCN(C(=O)CSc2nc(-c3cccs3)ccc2C#N)CC1 | ? | 8 | ?
CC1=C(C(=O)Nc2ccccc2)C(c2cccs2)NC(=O)N1 (stereo unspecified) | 5% | . | .
Cc1nc2ccc(C(=O)c3ccccc3)cc2[nH]1 | ? | 3 | 18µM*
Brc1ccc(C=Nc2ccc3c(c2)OCCOCCOCCO3)s1 | -8% | -26 | -7%
O=C(CCN1C(=O)C2C3C=CC(C3)C2C1=O)Nc1ccccn1 (stereo unspecified) | ? | -10 | -11%
CN(CC(=O)NC(=O)NC(C)(C)C)CC(=O)Nc1ccccc1Cl | 6% | . | .
CC(C)Oc1ccccc1C1CC(=O)Nc2cc3c(cc21)OCO3 (stereo unspecified) | 0% | -81* | -5%
O=C(CSc1nnc2c3ccccc3c3ccccc3c2n1)Nc1ccccc1F | 8.9µM* | 24 | -16%
CC1C(=O)OC2CC34C5CC(C(C)(C)C)C36C(OC(=O)C6O)OC4(C(=O)O5)C21O (stereo unspecified) | 5% | . | 7%
N/C(CC(=O)Nc1cc(C(F)(F)F)ccc1Cl)=N\O | 28µM*! | . | -4%
COc1cc(C(=O)N2c3ccccc3CC2C)cc(OC)c1OC (stereo unspecified) | 1% | -82* | -8%
O=C(COC(=O)c1ccc([N+](=O)[O-])s1)Nc1ncc(C(F)(F)F)cc1Cl | 18µM* | ? | -27%
SMILES | ALDH1A1 inh | PNC inhibitor | HPGD block
COC(=O)c1ccc(S(=O)(=O)c2ccccc2)c(N)c1 | ? | 18 | ?
CCc1ccc(Nc2oc(C)cc(=O)c2C(C)=O)cc1 | -8% | -2 | -12%
CCOC(=O)c1ccc(NC(=O)c2c(NC(=O)CCC(=O)O)sc3c2CCCCC3)cc1 | 16µM* | . | .
CCc1nnc(NC(=O)Cn2c(=O)oc3ccccc32)s1 | 3% | -9 | -2%
O=[N+]([O-])c1cc2c(c(CSc3nnc4ccccn34)c1)OCOC2 | ? | 32 | -15%
CC(O)CNC12CC3CC(CC(C3)C1)C2 (stereo unspecified) | 1% | . | .
c1ccc(Cn2ncc3c2ncn2c(-c4ccncc4)nnc32)cc1 | 2% | 1 | -20%
CCC(C)(C)C1CCc2c(sc(N)c2C(N)=O)C1 (stereo unspecified) | ? | -3 | -5%
Cc1ccc(-c2ccc(/C=N/N3C(=O)C4C5C=CC(CC5)C4C3=O)o2)c([N+](=O)[O-])c1 (stereo unspecified) | 0.89µM* | 31 | 16µM*
Fc1ccccc1CSc1nnc(-c2cccnc2)o1 | -2% | . | .
Cc1ccc(C(=O)NCCSc2ccc(Cl)cc2)cc1S(=O)(=O)Nc1ccccc1 | -3% | 52 | -22%
N#Cc1cc([N+](=O)[O-])ccc1NC(=O)COC(=O)C12CC3CC(CC(C3)C1)C2 | 22µM* | . | .
COc1ccc(C(=O)CSc2n[nH]c(C)n2)cc1[N+](=O)[O-] | 10µM* | . | .
CCC(C)C(NC(=O)C1CCC(C)CC1)C(=O)NC1CCN(Cc2ccccc2)CC1 (stereo unspecified) | -3% | . | .
Nc1ccc(N=Nc2ccc(-c3ccc(O)cc3)cc2)c2ccc(S(=O)(=O)O)cc12 | 1%[13.5 µM] | . | -7%
COc1ccc2[nH]c(C(=O)c3ccccc3)cc2c1 | -8% | . | -22%
CNc1ccc(Br)cc(C(=O)/C=C/c2ccc(OC)cc2)c1=O | 28µM* | -109* | -25%

Screening results as filed in PubChem.
